HP1b chromo inh – inhibitors of HP1-beta chromodomain binding to methylated histone tails | P83916 | Potency, µM (series often up to 114 µM), for the others: at the highest dose activity change, negative = inhibition, actives largely listed as inhibitors | AlphaScreen HP1-beta / biotin-H3K9me3 peptide binding | AID 540317 | actives 0.56% (n = 390,000); also: potency is read from the fitted curve at half-maximal effect; nearly all actives have a fitted effect of over 70% in size
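Compound inhibition of the preformed complex between 50 nM HP1-beta and 50 nM biotinylated H3K9me3 peptide was read by AlphaScreen. Buffer was PBS pH 7.4 with 0.01% Tween-20. Incubations ran 30 min at room temperature, with 10 ug/mL donor/acceptor beads.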
BAZ2B inh – inhibitors of human BAZ2B bromodomain | Potency, µM (highest dose often 114 µM), for the others: at the top dose activity change, negative = inhibition, usual class: inhibitors | Q9UIF8 | actives 4.4% (n = 360,000) | AlphaScreen BAZ2B-H3K14Ac peptide displacement; also: potency is read from the fitted curve at half-maximal effect; % is scaled to controls: 0 for no effect and ±100 for the full control effect; nearly all actives have a fitted effect of over 60% in size
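BAZ2B 50 nM plus b-H3(5-23)K14Ac 50 nM, PBS pH 7.4/0.01% Tween-20, 30 min RT; compound added (max 110 uM), 30 min RT; streptavidin donor/Ni-chelate acceptor beads 10 ug/mL final, 20 min dark; AlphaScreen read.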
L3MBTL1 block – L3MBTL1 (human) inhibition. Q9Y468. AlphaScreen L3MBTL1–H3K9me1 peptide binding. Potency, µM (doses to about 57.1 µM), for inactives: at the highest dose activity, negative = inhibition, hits mostly inhibitors. actives 0.66% (n = 230,000); also: potency is read from the fitted curve at half-maximal effect; % is scaled to controls: 0 for no effect and ±100 for the full control effect; nearly all actives have a fitted effect of over 60% in size
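L3MBTL1 (50 nM) pre-complexed 30 min with biotinylated H3(1-15)K9me1 peptide (75 nM), then compounds added for 30 min at room temperature; AlphaScreen streptavidin donor/nickel chelate acceptor beads (10 ug/mL final) read after 30 min dark incubation.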
PI5P4K alpha inh – blocks human PI5P4K alpha kinase activity. P48426. PI5P4Kalpha enzyme, ADP-Glo luminescence, 60 min; active compounds read low. max response, %. actives 1.2% (n = 330,000). AID 652105; active = max response of -50% or lower; inconclusive = between -30% and -50%; inactive = -30% or higher; also: value at the top dose of about 77 µM; % is scaled to controls: 0 for no effect and ±100 for the full control effect
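Controls without substrate or without enzyme flank wells where PI5P4Kalpha converts substrate using 5 microM ATP (final). Incubation lasts 60 minutes at room temperature; ADP formed is read by ADP-Glo luminescence.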
KDM4E inh – inhibitors of human JMJD2E histone demethylase | B2RXH2 | JMJD2E catalytic domain, FDH-coupled NADH fluorescence (FDH is formaldehyde dehydrogenase) | Potency, µM (top dose mostly 57.1 µM), inactives show at the highest dose activity change, negative = inhibition, actives largely listed as inhibitors | actives 1.6% (n = 230,000) | AID 2147; active = well fitted inhibition curve with a large enough effect, not every such curve was filed as active; inconclusive = small, poorly fitted or top-dose-only effect, or another doubt; inactive = no such curve, though single readings can be large or run the other way;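 also: potency is read from the fitted curve at half-maximal effect; 0% = wells with enzyme and -100% = buffer wells without enzyme; nearly all actives have a fitted effect of over 50% in size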
JMJD2A Tudor – blocks the human JMJD2A Tudor domain. O75164. AlphaScreen JMJD2A-Tudor / H3K4me3 peptide binding. Potency, µM (series often up to 114 µM), for inactives: at the highest dose activity change, negative = inhibition, usual class: inhibitors. actives 4.4% (n = 390,000); also: potency is read from the fitted curve at half-maximal effect; % is scaled to controls: 0 for no effect and ±100 for the full control effect; nearly all actives have a fitted effect of over 50% in size
* = called active by the depositor; ? = inconclusive; nt = no result given; ! = not confirmed by another sample; [ ] = remark or other dose. An excerpt weighted towards active compounds, which were near 5.7% of everything screened. Unless noted, calls follow the shape of the dose curve; as a rule, active = well fitted inhibition curve with a large enough effect; inconclusive = small, poorly fitted or top-dose-only effect; inactive = no such curve, though single readings can be large or run the other way.

SMILES	HP1b chromo inh	BAZ2B inh	L3MBTL1 block	PI5P4K alpha inh	KDM4E inh	JMJD2A Tudor
COC(=O)c1ccc(NCc2c(O)ccc(O)c2Br)cc1Cl	10µM*	nt	nt	-25.9	nt	3.55µM*
O=c1c2ccccc2c(-c2ccccc2)nn1-c1cc(Cl)ccc1[N+](=O)[O-]	-10.8%	?	-13.1%	-4.5	0.6%	-28.8%[11.4 µM]
CCCCOc1ccc(C(=O)Nc2onc3c2CCCC3)cc1	46.3%	1.6%	nt	nt	nt	-3.8%
CCC(C)Nc1nc(-c2cccc(OC)c2O)nc2ccccc12 (configuration not stated)	-11.2%	?	0.3%	0.1	-8.6%	?
Cc1nc(SCc2nc3c(C)cccc3[nH]2)c2oc3ccccc3c2n1	10.8%	nt	-4.6%	nt	nt	?
Cc1ccc2c(c1)c(=O)c(C(=O)c1ccc3c(c1)OCO3)cn2Cc1ccc(Cl)cc1	25.8%	?	nt	nt	nt	-31.6%
Oc1c(Cl)cc(Cl)cc1CNc1nccs1	16.2%	0.0%	5.5%	0.8	nt	-13.1%
COc1ccc(NC(=O)C(OC(=O)CNC(=O)c2ccccc2)c2ccccc2)c(C)c1 (configuration not stated)	nt	nt	nt	nt	nt	-17.8%
CCCCc1nc2ccccc2c(N)c1CCC (tested in a mixture with another compound)	27.4%	-5.6%	-27.8%	3.5	3.6%	3.1%
CCC(CC)NCc1ccc2c(c1)c1ccccc1n2CC	?	44.7µM*	39.7%	?	1.1%	20µM*
O=C(NC(=S)N1CCCC1)c1ccc(Cl)cc1	34.5%	-3.2%	nt	-10.4	nt	-13.0%
Cc1cc(C)c(NC(=O)CN2CCN(c3ccccn3)CC2)c(C)c1	20.5%	-0.8%	6.9%	15.9	nt	-13.0%
COc1ccccc1N(CC(=O)NC1CCCCC1)C(=O)CCC(=O)Nc1nccs1	29.2%	-0.8%	nt	2.2	nt	-4.2%
COc1cccc(CN2CCN(c3ncccn3)CC2)c1OC	?	50.1µM*	9.6%	-3.3	nt	28.2µM*
COc1ccc(Cl)cc1NC(=O)Cn1c(=O)n(Cc2ccco2)c(=O)c2ccc(C(=O)NC3CCCC3)cc21	23.3%	nt	nt	nt	nt	-7.0%
COc1ccc(C)cc1NCc1ccc(OC)c(C)c1OC	?	22.4µM*	?	9.3	nt	20µM*
Nc1ncnc2oc(-c3ccco3)c(-c3ccco3)c12	-32.5%	56.2µM*	25.1µM*	nt	?	56.2µM*
Cn1c(=O)[nH]c(=O)c2c1nc(NC1CCCC1)n2Cc1ccccc1	17.4%	-32.8%	-4.1%	0.0	nt	-16.5%
COc1cccc(CNC(=O)C2CCN(C(=O)c3sccc3-n3cccc3)CC2)c1	16.9%	?	nt	nt	nt	-13.8%
CC1=NN(c2ccccc2)C(=O)/C1=C/N(C)C	30.7%	?	-9.3%	0.3	?	-10.6%
O=c1ccc(C(F)(F)F)cn1Cc1cc(=O)n2cc(Br)ccc2n1	17.0%	79.4µM*	?	?	?	-29.7%
CCCCCSc1nnc2c(n1)OC(c1cccn1C)N(C(C)=O)c1ccccc1-2 (configuration not stated)	?	?	-9.2%	0.9	3.5%	28.2µM*
CCOC(=O)c1ccc(N2CSC3=C(C#N)C(c4cccs4)CC(=O)N3C2)cc1 (configuration not stated)	?	44.7µM*	-2.8%	-69.9*	?	28.2µM*
Oc1cccc(C2c3[nH]c4ccccc4c3CCN2Cc2ccoc2)c1 (configuration not stated)	-16.2%	?	?	1.6	?	?
O=c1c(Cl)c(Cl)cnn1Cc1nnc(-c2ccc(Cl)cc2)o1	35.4%	nt	nt	-57.8*	-4.1%	-12.6%
SMILES	HP1b chromo inh	BAZ2B inh	L3MBTL1 block	PI5P4K alpha inh	KDM4E inh	JMJD2A Tudor
C=CCOc1c(Br)cc(CNc2ccc(NC(=O)C(C)C)c(OC)c2)cc1OC	-43.2%	?	-4.5%	nt	-4.9%	35.5µM*
Cc1cc2c(cc1S(=O)(=O)N1CCCCC1)OCC(=O)N2	?	79.4µM*!	4.1%	-2.3	nt	-17.4%
CC(=O)N1c2ccccc2C2(O)N=C(C)SC12 (configuration not stated)	?	?	-5.7%	?	-14.0%	5.62µM*
CCOC(=O)c1c(/N=C/C2=C(O)CC(C)(C)CC2=O)sc(C(C)=O)c1C	6.8%	?	-1.1%	-1.2	?	-9.0%
COc1ccc2c(c1)c1c(c(=O)n(-c3ccc(F)c(Cl)c3)c(=O)n1CC(N)=O)n2C	38.6%	-7.8%	nt	nt	nt	3.1%
Cc1ccc(S(=O)(=O)N2CCN(Cc3ccccc3Cl)CC2)cc1	?	44.7µM*	nt	nt	nt	5.01µM*
c1ccc(-c2n[nH]c(-c3ccccn3)n2)cc1	36.6%	8.91µM*	nt	-0.9	-5.0%	?
CCS(=O)(=O)N1Cc2ccccc2CC1C(=O)N1CCN(c2ccccc2)CC1 (configuration not stated)	?	50.1µM*	?	?	1.2%	25.1µM*
Cc1cc(Br)cc(C)c1NC(=O)c1sc2ncn(Cc3cccc(F)c3)c(=O)c2c1C	49.6%	2.6%	nt	nt	nt	-10.3%
Cn1nc(C(=O)O)c(=O)n(C)c1=O	-38.7%	nt	nt	6.0	nt	89.1µM*
COc1cc(CN(CCN(C)C)Cc2ccccc2)ccc1OCc1ccccc1	?	39.8µM*	-4.9%	7.4	nt	1µM*
OC1CCCN(CC(O)c2ccccc2)C1 (configuration not stated)	5.2%	50.1µM*	nt	4.3	?	39.8µM*
COc1ccc2[nH]c3c(=O)n(Cc4ccc(C(=O)N5CCCC5)cc4)c(=S)[nH]c3c2c1	?	-20.6%	nt	-21.3	?	6.31µM*
Cc1ccc2cccc(NC(=O)c3cccc4c(Br)cccc34)c2n1	72.4%	16.3%	nt	nt	nt	-16.4%
Cc1ccc(Cn2ccn(Cc3ccccc3F)c(=O)c2=O)cc1	28.9%	-5.0%	nt	nt	nt	-18.1%
Cc1cc(C)cc(NC(=O)C2CCCN2S(=O)(=O)c2ccc3nc(-c4ccccc4)[nH]c3c2)c1 (configuration not stated)	6.8%	79.4µM*	nt	nt	nt	?
Cc1ccc(C(=O)Nc2nnc(SCc3cc(=O)n4ccc(C)cc4n3)s2)cc1	12.7%[57 µM]	5.6%	nt	nt	nt	-6.5%
CCC(C)NC(=S)N1CCN(Cc2ccccc2)CC1 (configuration not stated)	79.4µM*	0.0%	10.3%	2.8	1.9%	?
CNC(=S)N(CCc1c(C)[nH]c2ccc(C)cc12)Cc1cc(OC)c(OC)c(OC)c1	-14.1%	39.8µM*	-3.8%	-3.1	9.5%	?
O=C(Nc1ccc(C(=O)N2CCCc3ccccc32)cc1)c1cccs1	9.0%	-2.7%	-5.3%	-5.4	nt	100µM*
CCCCN(C(=O)C1CC1)C1CCS(=O)(=O)C1 (configuration not stated)	-5.6%	-8.4%	28.7%	0.8	nt	-6.8%
O=C(O)c1cc(-n2c(/C=C\c3ccc(F)cc3)nc3ccccc3c2=O)ccc1Cl	13.1%	-9.2%	nt	nt	nt	-12.2%
Cc1cccc(N2CCN(Cc3cc(=O)oc4cc(C)ccc34)CC2C)c1 (configuration not stated)	14.2%	-34.7%	nt	nt	nt	-29.9%
COC(=O)[C@]1(C)N[C@H](CN(C)C(=O)C2CCCCC2)[C@@H]2C(=O)N(Cc3ccccc3)C(=O)[C@@H]21	22.1%	nt	-1.3%	-0.3	nt	-13.8%
CC1=NN(c2ccccc2)C(=O)/C1=C\C=C1/N(C)c2ccccc2C1(C)C	?	10µM*	?	-2.1	-2.2%	31.6µM*
